From PubChem
This is a sample that favours compounds with a hit; in the whole collection about 9.4% have one here.
Pf growth 96h: Primary qHTS for delayed death inhibitors of the malarial parasite plastid, 96 hour incubation. 320,000 compounds, 6.9% hits. Potency, µM (highest dose often 28.7 µM), usual class: inhibitors. P. falciparum luciferase reporter growth, 96 h
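Compounds incubated with erythrocytes infected by luciferase-expressing P. falciparum (2% hematocrit, 0.05% parasitemia final) for 96 hours, 37 C in 5% CO2. Growth inhibition scored as decreased luciferase luminescence.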
SARS PLP yeast: qHTS of Yeast-based Assay for SARS-CoV PLP | S. cerevisiae expressing SARS-CoV PLpro, growth rescue | Potency, µM (series often up to 32.9 µM), actives largely listed as activators | 330,000 compounds, 0.19% hits | AID 485353, 2010; calls by dose curve; further: nearly all actives have a fitted effect of over 55% in size
AMA1-RON2 inh: qHTS for Inhibitors of AMA1-RON; Towards Development of Antimalarial Drug Lead: Primary Screen; Plasmodium falciparum AMA1 (3D7) - RON2 peptide interaction; AlphaScreen AMA1-biotinylated RON2 peptide binding; Potency, µM (doses to about 58.2 µM), hits mostly inhibitors; 360,000 compounds, 0.2% hits; further: nearly all actives have a fitted effect of over 45% in size
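AMA1 (3D7) with his tag at 25 nM final met compounds first, then biotinylated RON2 peptide at 25 nM; detection used donor plus acceptor beads, 10 µg/mL apiece, read by AlphaScreen after 30 min at room temperature.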
Pf growth 48h: Primary qHTS for delayed death inhibitors of the malarial parasite plastid, 48 hour incubation. AID 504832, 2011. P. falciparum luciferase growth in erythrocytes, 48 h. 310,000 compounds, 5.9% hits. Potency, µM (titrated, usually from 28.7 µM), usual class: inhibitors
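Cell-based growth assay: transgenic P. falciparum expressing firefly luciferase, cultured in red cells within RPMI 1640 containing 0.5% w/v Albumax, 24 mM bicarbonate and gentamycin. A drop in luciferase activity indicates inhibition.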
A number is an active result; n = inactive; u = inconclusive; x = no result shown; [ ] = remark or other dose. Unless noted, the call rests on the fitted dose curve; in most records, active means well fitted curve in the direction sought with a large enough effect; inconclusive means small, poorly fitted or top-dose-only effect, or another doubt; inactive means no such curve, though single readings can be large; an effect the other way counts as inactive or inconclusive.

SMILES	Pf growth 96h	SARS PLP yeast	AMA1-RON2 inh	Pf growth 48h
O=C(Nc1cccc(S(=O)(=O)N2CCCCC2)c1)c1ccc([N+](=O)[O-])o1	9.3µM	n	n	u
Cc1sc2ncnc(SC(C)C(=O)N3c4ccccc4Sc4ccccc43)c2c1C (configuration not stated)	7.4µM	n	n	1.7µM
Cc1nc(NC(=O)CC(C)C)sc1-c1csc(Nc2ccc(Cl)cc2)n1	4.7µM	n	n	10µM
O=C(Nc1ccc(S(=O)(=O)Nc2ccccc2)cc1)C1COc2ccccc2O1 (configuration not stated)	0.47µM	n	n	u
Clc1ccc(C2[C@H]3CN(Cc4ccc(-c5ccccc5)cc4)[C@H](c4ccccc4)C34CC2(c2cccnc2)C4)cn1 (some centres not stated)	2.33µM	n	x	3.29µM
O=C(Oc1ccccc1)c1cccc2cccc(C(=O)Oc3ccccc3)c12	10.4µM	n	n	u
O=C(O)COCC(=O)Nc1cc(C(F)(F)F)cc(C(F)(F)F)c1	n	n	n	n
COc1ccccc1NC(=O)N(CCN1CCOCC1)Cc1cc2cc(C)cc(C)c2[nH]c1=O	n	n	n	u
CCCCCCCCCCCCCCCCn1cc[n+](CC(C)=O)c1	n	n	n	n
COc1ccc(CCN2CN(S(=O)(=O)c3ccccc3)c3nc4ccccc4nc32)cc1	10.4µM	n	n	11.7µM
O=C1N(Cc2ccccc2)c2ccccc2C12OCCO2	n	n	n	n
CN(C)CCN(Cc1cc2cc3c(cc2[nH]c1=O)OCO3)C(=S)NCC1CCCO1 (configuration not stated)	n	n	n	n
CCCn1c2ccccc2c2nnc(SCC(=O)OC)nc21	n	n	n	n
COc1ccc(C(=O)c2ccc(Br)cc2)cc1	u	n	n	11.7µM
Cc1ccc(-n2nc3c(=O)n(CCCC(=O)N4CCCCC4)nc(C)c3c2C)cc1	u	n	n	9.3µM
CCOC(=O)C1CCCN(S(=O)(=O)c2cc(Br)cc3c2N(C(=O)C2CC2)CC3)C1 (configuration not stated)	n	n	n	3.3µM
CN(C)S(=O)(=O)c1cccc(C(=O)OCC(=O)Nc2sccc2C(N)=O)c1	3.7µM	n	n	1.9µM
CC1=CCC(C(=O)O)C(C(=O)Nc2cccnc2)C1 (configuration not stated)	n	n	n	n
CCCSc1nc(-c2ccccc2)cc(C(F)(F)F)c1C#N	n	n	n	n
COC(=O)c1ccc(/C=C2/SC(=S)N(CCCC(=O)Nc3ccc(O)cc3)C2=O)cc1	u	n	n	u
CCc1c(C(=O)Nc2ccncc2)csc1C	u	n	n	8.3µM
COc1ccc(OC)c(-c2csc(N(CC3CCCO3)C(=O)Cc3ccccc3)n2)c1 (configuration not stated)	1.9µM	n	n	u
COc1ccccc1-n1ccnc1SCC(=O)NCc1ccco1	10µM	n	n	u
O=C(CSc1ccc(-c2cccnc2)nn1)Nc1ccccc1	11.7µM	n	n	n
NS(=O)(=O)c1ccc(NC(=O)Nc2ccccc2)cc1	n	n	n	n
SMILES	Pf growth 96h	SARS PLP yeast	AMA1-RON2 inh	Pf growth 48h
CC(C)C(NC(=O)c1cccc(S(=O)(=O)N2CCOCC2)c1)C(=O)NCc1ccc(Cl)cc1 (configuration not stated)	n	n	n	u
Oc1ccccc1/C=N/NC(=S)NC1CC2CC1C1C=CCC21 (configuration not stated)	1.9µM	n	n	3.3µM
CC(C)N(Cc1nc(-c2ccccc2)no1)C(=O)C(C)(C)C	x	n	n	n
CC(=O)Oc1c(Cl)cc(N(C(C)=O)S(=O)(=O)c2ccccc2)c2ccccc12	x	x	n	x
COc1ccc(-c2cc(C(=O)N3CCN(c4ccccc4)CC3)c3ccccc3n2)cc1	n	n	u	n
CC1(C)CC(N2CCN(c3ccccc3)CC2)=CC(=[N+]2CCCC2)C1	n	n	n	1.7µM
CCCCC(CC)C(=O)NCCCN1CCN(CCCNC(=O)C(CC)CCCC)CC1 (configuration not stated)	n	n	n	5.86µM
COc1ccc(CNC(=O)C2(C)Cc3c(-c4ccc5c(c4)OCO5)ccnc3O2)cc1OC (configuration not stated)	x	x	n	x
O=C(CCC1CCCN(C(=O)CCC(F)(F)F)C1)NCc1ccc(F)c(F)c1 (configuration not stated)	n	n	n	n
O=C(OCCOc1ccc(Br)cc1)c1ccc(Cl)nc1	n	n	n	n
COc1ccc(OC)c(-c2csc(NC(=O)c3ccc(OCC4CCCO4)cc3)n2)c1 (configuration not stated)	12µM	n	n	u
N/C(Cc1ccccc1)=N\OC(=O)c1cccc2ccccc12	4.7µM	n	n	3.3µM
C=CCSc1nnc(CCc2ccccc2)n1N	u	n	n	n
COc1cc([N+](=O)[O-])ccc1-c1ccc(/C=N/NC(N)=O)o1	n	n	n	n
CC(C)(C)c1ccccc1OCC(=O)Nc1ncn[nH]1	n	n	n	x
COc1ccc(CCN(C)C(=O)CSc2nnc(-c3ccco3)o2)cc1OC	n	n	n	n
CC1=CC(C)(C)N=C(Nc2ccc(C)cc2)S1	10µM	n	n	x
CC(C)c1ccc(S(=O)(=O)N2CCN(C(=S)NCc3ccco3)CC2)cc1	u	n	n	u
CC1(C)CC(=O)C2=C(C1)NC(Nc1nc3ccccc3o1)=NC21CCCCC1	9.28µM	n	n	u
COC(=O)[C@]12CCCCC=C1N(Cc1cccc3ccccc13)C(=O)[C@H](CC(=O)N1CCCC1)C2	x	x	n	x
CN1CCN(S(=O)(=O)c2cccc(C(=O)Nc3cc(C(N)=O)cc(C(N)=O)c3)c2)CC1	n	n	n	n
O=C(c1cccnc1)N1CCN(C/C=C/c2ccccc2)CC1	n	n	n	n
CCn1cc(C(=O)O)c(=O)c2cnc(N3CCN(C(=S)NC(=O)c4ccc(Cl)cc4)CC3)nc21	n	n	n	n
CCN1CCN(Cc2c(O)ccc3c(=O)c(-c4ccccc4OC)coc23)CC1	x	n	n	u
COc1ccc(-c2n[nH]c(=S)n2/N=C/C=C/c2ccccc2OC)cc1	n	n	n	n
CN(C(=S)Nc1ccccc1F)C1(c2ccccc2Cl)CCCCC1=O (configuration not stated)	u	n	n	10.4µM
CCOC(=O)c1c(C)n(C)c2ccc(O)c(CN3CCCCC3)c12	x	n	n	u
O=C(Nc1ccccc1)c1cc(S(=O)(=O)NCc2ccncc2)ccc1Cl	12µM	n	n	n
N#CCCn1cc(C(=O)CN2C(=O)NC3(CCc4ccccc43)C2=O)c2ccccc21 (configuration not stated)	x	x	n	x
CC1CN(c2nc3c(c(=O)n(Cc4ccc(Cl)c(Cl)c4)c(=O)n3C)n2C)CC(C)O1 (configuration not stated)	x	n	n	6.6µM
